Assay results as given in the OligoGym collection.

biological target: CDCA8; experiment: pooled miR-30 sensor sort-seq; sequence = guide strand; settings: shRNA
Also: reference of the scale not given here.

Sequence	sensor-assay potency score (higher = more potent)
TTTGCTGTCAGCAAGAGGGCTG	-0.00778
TATCTGAGCCTAAACCTCCCGG	-0.819
TTACCTTTCGTGTTTTGGCAGA	-0.552
TTCATCTACCTGTATTACCTTT	-0.507
TTCACGGTCGAAGTCTTTCAGA	-1.11
TTGCTTGATTCGTATTTCCACT	-0.831
TTCGTATTTCCACTTCACGGTC	-0.813
TATCATTTCATCTACCTGTATT	-1.16
TTGGTCTTCAGTAAACAGGGAT	-0.3
TCTACCTGTATTACCTTTCGTG	-0.22
TAAACATAAAACACTGCTCCAC	-0.305

biological target: CDH19; experiment: as above; settings: shRNA

Sequence	sensor-assay potency score (higher = more potent)
TTGTTCCAGACAACGCTCCTGG	-0.175
TTTTCCAGAATGAATTTCCTGA	-0.246
TTAATTAATACACTTGTTGTTC	-0.144
TACTTGTAGTGATTGTACCATT	-0.931
TAACTTTTGCTCTAATACCGTA	-0.771
TTGATATTGAACACTTTGCTCC	-0.145
TTCATTGTCATTGATATCCGAA	0.271
TTATCTATGATTGTAAAACTTG	-0.902
TAGTCTGAATTACCTGACCAGA	-1.28
